Common to all, as to assay: NCI-60 one-dose screen, 48 h (100 = growth as untreated, 0 = no growth, -100 = all killed)
The subject of assay [1] is SK-MEL-2 melanoma. To be noted: 10 µM.
The test system of assay [2] is EKVX NSCLC. The conditions noted are these: 10 µM unless noted.
The test system of assay [3] is SN12C renal. The conditions noted are these: 10 µM unless noted.
Assay [4] has as its system UO-31 renal. The conditions noted are these: 10 µM unless noted.
For assay [5], the system named is TK-10 renal. To be noted: 10 µM unless noted.
Assay [6] deals with ACHN renal. To be noted: 10 µM unless noted.
Assay [7] has as its system A498 renal. The conditions noted are these: 10 µM unless noted.
In assay [8] the test system is CCRF-CEM leukemia. The conditions noted are these: 10 µM unless noted.
The test system of assay [9] is MOLT-4 leukemia. To be noted: 10 µM unless noted.
Assay [10] deals with SR leukemia. To be noted: 10 µM unless noted.
For assay [11], the system named is OVCAR-8 ovarian. To be noted: 10 µM unless noted.
For assay [12], the system named is OVCAR-5 ovarian. The conditions noted are these: 10 µM unless noted.
Assay [13] has as its system OVCAR-4 ovarian. To be noted: 10 µM unless noted.
The subject of assay [14] is SK-OV-3 ovarian. The conditions noted are these: 10 µM unless noted.
For assay [15], the system named is IGROV1 ovarian. The conditions noted are these: 10 µM unless noted.
In assay [16] the test system is OVCAR-3 ovarian. To be noted: 10 µM unless noted.
In assay [17] the test system is HS 578T breast. To be noted: 10 µM.
In assay [18] the test system is NCI/ADR-RES ovarian. The conditions noted are these: 10 µM unless noted.
For assay [19], the system named is CAKI-1 renal. To be noted: 10 µM unless noted.
The test system of assay [20] is RPMI-8226 leukemia. The conditions noted are these: 10 µM unless noted.

Each structure is given as a SMILES string. This is part of a sample that, as a whole, favours compounds with a hit. Of some 83,000 tested, about 20% had one in any assay.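 Activity criterion: percent growth below 10, measured after cells in 96-well plates were exposed to a single compound concentration for 48 hours.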 Values without a mark were called inactive. Active and inactive are the calls of the source.

Take `Nc1nc(=S)c2ncn(C3OC(COC(=O)c4ccc(Cl)cc4)C(OC(=O)c4ccc(Cl)cc4)C3OC(=O)c3ccc(Cl)cc3)c2[nH]1` (centres undefined): the growth in [1] was 94.5%; in assay [2], 71.4%; in [3], 92.7%; in assay [4] it was 79.4%; in assay [5], 91.3%; in assay [6], 98.2%. For the same compound, the growth in [7] is 75%; in assay [8], 12.7%; in assay [9], 65.1%; in assay [10] it was 72.8%; in [11] it was 129%; in [12], 91.9%. The growth in [13] is 86.2%; in [14], 43.5%; in assay [15] it was 93.5%; in assay [16], 81%; in assay [17], -29% (active); in [18] it was 103%.
As for `O=CC(OC(=O)c1ccccc1)C(OC(=O)c1ccccc1)C(COC(c1ccccc1)(c1ccccc1)c1ccccc1)OC(=O)c1ccccc1` (centres undefined), the growth in assay [1] is 96.7%; in [2], 88.8%; in assay [3], 61.8%; in assay [4] it was 19.8%; in [5], 77.8%; in assay [6], 60%. In addition, the growth was 122% in assay [7]; -18.6% (active) in assay [8]; -14.6% (active) in assay [9]; -12.9% (active) in assay [10]; -17.6% (active) in assay [11]; 61% in assay [12]. For the same compound, the growth is 89.9% in [13]; 98.8% in [14]; -38.5% (active) in assay [15]; 21.4% in assay [16]; 51.8% in assay [17]; 92.8% in assay [18].
Regarding `CCc1ccc(/C=C/c2ccc(O)c3ncccc23)[n+](C)c1`, the growth is 78.4% in assay [1]; 47% in assay [2]; 31.4% in [3]; 27.1% in assay [4]; 85.5% in assay [5]; 89.3% in [6]. Further, the growth in assay [7] is 29.6%; in assay [8] it was 22.8%; in assay [9], 7.81% (active); in assay [10], 7.25% (active); in assay [11], -12.1% (active); in [12] it was 40.9%. For the same compound, the growth was 35.9% in assay [13]; 76.7% in assay [14]; 33.4% in assay [15]; -11.4% (active) in assay [16]; 23.1% in [17]; 73.4% in assay [18].
Take `CCOC(=O)C1=C(C)N=C2Sc3cccc(OC)c3N2[C@H]1c1ccccn1`: the growth in assay [1] is 99.3%; in assay [2] it was 85.8%; in assay [3], 93.4%; in assay [4] it was 75.3%; in assay [6], 101%; in assay [19] it was 89.2%. Moreover, the growth was 102% in assay [8]; 96.9% in assay [9]; 96.9% in assay [10]; 106% in [20]; 97% in assay [11]; 110% in assay [12]. Moreover, the growth in assay [13] was 96.3%; in assay [14], 99.5%; in assay [15], 101%; in [16], 107%; in assay [17] it was 91.9%; in assay [18], 96.4%.
Turning to `O=C(NO)c1ccc(Cn2c(=O)n(-c3ccccc3F)c(=O)c3ccccc32)cc1`, the growth in assay [1] was -3.95% (active); in assay [2], 6.72% (active); in [3], 11.5%; in [4], 27.2%; in assay [6], 22%; in assay [19] it was 25%. Moreover, the growth was -34.7% (active) in assay [7]; 2.07% (active) in [8]; -8.31% (active) in assay [9]; 1.63% (active) in assay [10]; 13.3% in [20]; -39.3% (active) in assay [11]. In addition, the growth in [12] is 27.8%; in assay [13], 18.2%; in assay [14], 9.04% (active); in assay [15] it was -21.7% (active); in [16] it was -17.8% (active); in assay [17] it was 46.6%. Moreover, the growth in [18] is 41.6%.
Consider `COC(=O)CCCNc1c(-c2c(O)c(O)cc3c(O)c(-c4c(C)cc5c(-c6nc7ccccn7c6NCCCC(=O)OC)c(O)c(O)cc5c4O)c(C)cc23)nc2ccccn12`, for which the growth in assay [1] is 60.1%; in assay [2] it was 61.8%; in assay [3] it was 21.7%; in assay [4] it was 57.8%; in assay [5], 64.4%; in [7] it was 32.1%. For the same compound, the growth is 27.4% in assay [8]; 15.7% in [9]; 24.3% in assay [10]; 51.4% in assay [11]; 119% in assay [12]; 98.6% in assay [13]. For the same compound, the growth is 50.5% in assay [14]; 34.8% in assay [15]; 64.6% in assay [16]; 34.5% in [17]; 100% in assay [18].
Regarding `NC1=Nc2ccccc2N(O)N1`, the growth was 89.2% in [1]; 95.4% in assay [2]; 99.1% in assay [3]; 88.4% in assay [4]; 100% in [6]; 91.8% in assay [19]. For the same compound, the growth in assay [8] was 105%; in [9], 99.4%; in assay [10], 105%; in assay [20] it was 107%; in assay [11], 104%; in assay [12], 92.4%. The growth was 99.8% in assay [13]; 90.9% in [14]; 105% in assay [15]; 111% in [16]; 97.3% in [17]; 103% in assay [18].
Regarding `C[N+](C)(CCOC(c1ccccc1)c1ccccc1)CC(=O)OCc1ccccc1`, the growth in [1] was 105%; in assay [2] it was 101%; in assay [3], 105%; in [4] it was 86.9%; in assay [5], 96%; in assay [7], 114%. Also, the growth in [8] is 122%; in [9], 116%; in assay [10], 115%; in assay [20] it was 111%; in assay [11], 106%; in assay [12], 103%. Further, the growth in [13] is 93.5%; in assay [14] it was 106%; in assay [15] it was 106%; in assay [16], 103%; in assay [17], 108%; in assay [18] it was 105%.

The record behind these values is PubChem BioAssay (NCI).
